# BoNT F protease = BoNT/F light chain protease inhibitors, primary screen, biochemical, flow cytometry, MLPCN library. Botulinum neurotoxin type F light chain protease (Clostridium botulinum). Multiplex microsphere protease cleavage assay. inhibition, % at 10 µM. actives 0.22% (n = 360,000). AID 588497, 2011; in the data active = inhibition above about 35%, passing the limit was not always enough; inconclusive = no clear call, values can overlap the other calls; also: plate controls were buffer without enzyme for full effect and enzyme alone for no effect
# MazEF act = activators of E. coli MazEF toxin-antitoxin RNase, primary screen, biochemical, fluorescence, uHTS; Endoribonuclease toxin MazF (Escherichia coli (strain K12)), P0AE70; activation, % at 20 µM; FAM/BHQ RNA-DNA oligo cleavage fluorescence, 5 h; actives 0.32% (n = 350,000); AID 504720, 2011; in the data active = activation above about 50%
# Target sequence (P0AE70 whole entry, looked up): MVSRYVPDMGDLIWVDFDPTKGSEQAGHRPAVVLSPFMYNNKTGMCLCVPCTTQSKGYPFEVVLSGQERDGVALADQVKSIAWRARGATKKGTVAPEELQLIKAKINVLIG
# Anthrax LF inh2 = Bacillus anthracis LF protease inhibitors, primary screen, biochemical, multiplex microsphere, MLPCN library; Lethal factor (Bacillus anthracis), P15917; multiplex microsphere protease cleavage assay; inhibition, % at 10 µM; actives 0.12% (n = 360,000); also: plate controls were buffer without enzyme for full effect and enzyme alone for no effect
# BoNT-A LC inh2 = BoNT/A light chain protease inhibitors, primary screen, biochemical, flow cytometry, MLPCN library | Botulinum neurotoxin type A light chain protease (Clostridium botulinum A str. ATCC 3502) | multiplex microsphere protease substrate cleavage | inhibition, % at 10 µM | actives 0.17% (n = 360,000) | AID 588499, 2011; also: plate controls were buffer without enzyme for full effect and enzyme alone for no effect
# Bead autofluor = flagged as autofluorescent in microsphere protease counterscreen. compound autofluorescence counterscreen, microsphere flow cytometry; active compounds read high. fluorescence intensity (no concentration beside the values). actives 3.1% (n = 360,000). AID 624483; in the data active = fluorescence intensity above about 16000; inconclusive = no clear call, values can overlap the other calls
# * = called active by the depositor; ? = inconclusive; · = no result given; + = active, no number. Rows were chosen to be rich in hits. Some 3.6% of all compounds tested hit in one or more screens of this group. Rule as the data show it, unless noted: active = inhibition above about 30%; inconclusive = no clear call, values can overlap the other calls; inactive = below that.
SMILES,BoNT F protease,MazEF act,Anthrax LF inh2,BoNT-A LC inh2,Bead autofluor
Cc1cccn2c(=O)c3cc(C(N)=S)c(=N)n(CCCOC(C)C)c3nc12,-57.0,24.1,-35.7,41.1*,3782
CN(C)c1nnc(-c2ccc(Cl)cc2)o1,-0.8,-5.2,-2.5,-0.5,3866
Cc1ccc2c(c1)CC(C)N2S(=O)(=O)c1nnc(NC(=O)CC(C)C)s1 (centres undefined),3.1,7.7,0.8,-0.1,5398
Cc1cccc(CSc2nnnn2-c2ccccc2)c1,3.5,-11.1,-4.0,0.3,2478
CCOc1c(C(=O)CC)cc2c(C)cc(=O)oc2c1C,-1.4,2.0,-3.9,0.5,16306*
CCOC(=O)c1cc(N)cc([N+](=O)[O-])c1,-8.4,1.4,-2.0,-0.8,2374
Cc1ccc(N2C(=O)C(O)(C(F)(F)F)C3=C2CC(C)(C)CC3=O)cc1 (centres undefined),-5.8,-2.3,1.8,-0.1,2281
O=S(=O)(c1ccc(Cl)cc1)N1CCC(n2cnc3cc(C(F)(F)F)ccc32)CC1,-1.5,4.9,0.2,-1.1,16517*
COc1ccc(Cn2cc3c(-c4ccc(F)cc4)nnc-3c3cc(OC)c(OC)cc32)cc1,-21.5,557.9*,-6.0,3.9,6100
Cc1cccc(CSc2nnc(N)n2-c2ccccc2)c1,-1.1,0.3,-7.2,-1.2,22675*
COc1ccc(OC)c(NC(=O)CCc2c[nH]c3ccccc23)c1,-3.1,4.8,-3.1,-0.5,3941
CC(=O)c1ccc(NC(=O)Cc2cccs2)cc1,?,-23.3,3.4,1.4,3432
CNc1cc(C(F)(F)F)nc(-c2ccccn2)n1,2.7,7.2,0.5,?,19306*
CC(C)(C)OC(=O)NCCc1nnc(SCc2ccccc2Cl)o1,0.0,-3.2,-0.1,-0.3,16944*
O=P(Nc1ccccc1)(Nc1ccccc1)Oc1cccc(Cl)c1,18.5,-11.7,-18.1,?,17171*
COc1ccc(CCNC(=O)c2nonc2N)cc1,8.8,9.2,-6.5,0.3,6706
O=C(COc1cccnc1[N+](=O)[O-])Nc1ccc(Cl)c(S(=O)(=O)N2CCOCC2)c1,-1.7,8.4,-1.0,-0.4,4815
CCN(CC(=O)Nc1c(F)cccc1F)C(=O)C1Cc2ccccc2CN1S(=O)(=O)CC (centres undefined),-70.7,-3.5,-10.8,-49.0,16229*
CCCn1c(SCC(=O)Nc2ccc(NC(C)=O)cc2)nc2c1c(=O)n(C)c(=O)n2C,-15.8,1.9,-7.3,1.1,3461
CC(C)(C)c1ccc(S(=O)(=O)NC(=O)C2(C)CCN2C(=O)Cc2ccccc2Cl)cc1 (centres undefined),-9.6,·,-0.7,-0.2,3069
O=C(COc1ccccc1)N1CCNC1=O,1.9,4.9,-1.7,1.5,21620*
CC(=O)Nc1ccc(NC(=O)CSCCc2ccccn2)cc1,2.9,-1.4,0.0,2.4,19811*
OC[C@@H]1CN(Cc2ccc(Cl)cc2)C[C@H](n2cnc3c(N4CCCC4)ncnc32)O1,-0.8,·,7.6,0.2,3588
O=C(CCc1nc(-c2ccccc2Cl)no1)Nc1cccnc1,1.6,6.9,-1.4,0.9,5557
Oc1ccccc1C=NN=Cc1c(O)ccc2ccccc12,6.6,+,7.4,8.0,2774
SMILES,BoNT F protease,MazEF act,Anthrax LF inh2,BoNT-A LC inh2,Bead autofluor
Cc1ccc(NC(=O)CN2C(=O)COc3ccc(C)cc32)nc1,5.8,6.0,-2.5,4.2,21570*
CCOC(=O)c1c(Nc2ccccc2)sc(/C=C2\C=Nc3ccccc32)c1O,11.4,-6.4,-3.1,8.1,17134*
COc1ccc(-c2ccc3c(=O)cc(-c4ccsc4)oc3c2)cn1,5.5,69.6*,3.9,-0.3,3346
O=c1c2cc(N3CCOCC3)ccc2[nH]c(=S)n1Cc1ccco1,?,3.8,?,?,?
Cc1csc(=O)n1CC(=O)Nc1ccc(Cl)cc1F,·,2.6,·,·,·
C=CCn1c(C)cc(C(=O)COC(=O)c2cncc(Br)c2)c1C,-4.6,8.5,-6.1,-0.4,3583
COC(=O)CSc1nnc2n(C3CCCCC3)c(=O)c3c4c(sc3n12)CCCC4,-0.5,3.6,0.8,-0.1,8015
CN(C)S(=O)(=O)c1ccc(C(=O)NNC(=O)C2COc3ccccc3O2)cc1 (centres undefined),-5.8,-1.5,1.3,0.1,2450

# Screens deposited in PubChem by several laboratories.
